Activity calls are given as the source filed them. Calls follow the shape of the dose curve; as a rule, active = well fitted curve in the direction sought with a large enough effect; inconclusive = small, poorly fitted or top-dose-only effect, or another doubt; inactive = no such curve, though single readings can be large; an effect the other way counts as inactive or inconclusive.
Legend:
[1] = molecular target: Alpha-galactosidase (Coffea arabica) (UniProt Q42656); experiment: Counterscreen for Glucocerebrosidase Inhibitors: qHTS Assay for Coffee Bean alpha-Galactosidase at pH 4.5 (AID 957); also: series mostly up to about 77 µM
Sequence of Alpha-galactosidase (Coffea arabica) (Q42656 whole entry, looked up): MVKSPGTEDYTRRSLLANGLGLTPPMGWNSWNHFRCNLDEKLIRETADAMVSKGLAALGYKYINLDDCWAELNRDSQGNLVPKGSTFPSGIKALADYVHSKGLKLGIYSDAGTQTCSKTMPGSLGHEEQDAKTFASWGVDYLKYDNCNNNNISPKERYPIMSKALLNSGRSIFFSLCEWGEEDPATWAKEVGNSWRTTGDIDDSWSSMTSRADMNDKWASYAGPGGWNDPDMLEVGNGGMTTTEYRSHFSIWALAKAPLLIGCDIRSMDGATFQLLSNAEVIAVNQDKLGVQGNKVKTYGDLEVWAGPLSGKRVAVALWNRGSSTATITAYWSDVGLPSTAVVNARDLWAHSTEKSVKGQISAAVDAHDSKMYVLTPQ
In short: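 AC50 values derive from Hill-equation modeling of concentration-response data, normalized to no-enzyme and full-activity controls. The pH 4.5 citrate assay used 2 nM coffee bean enzyme and 80 uM fluorogenic substrate for 20 min.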

[2] = molecular target: Alpha-galactosidase (Coffea arabica) (UniProt Q42656); experiment: Counterscreen for Glucocerebrosidase Inhibitors: qHTS Assay for Coffee Bean alpha-Galactosidase at pH 5.9 (AID 998)
In short: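 Green coffee bean enzyme (2 nM) with 4-methylumbelliferyl alpha-D-galactopyranoside (80 uM) in 50 mM citric acid, 0.005% Tween-20, pH 5.9, 20 min at room temperature; compounds 0.7 nM–77 uM. Stopped at pH 10, fluorescence Ex365/Em440; Hill-fit AC50.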

SMILES | outcome [1] | outcome [2]
C#C[C@]1(O)CC[C@H]2[C@H]3CCC4=Cc5oncc5C[C@]4(C)[C@@H]3CC[C@]21C | inactive | inactive
Cc1cc(C)c(/C=C2/C(=O)Nc3ccccc32)[nH]1 | inactive | inactive
CCCCCCCCCCCCCCCC(=O)O[C@H](CC(=O)O)C[N+](C)(C)C | inactive | inactive
CCN(CC)CCC[C@H](C)Nc1c2ccc(Cl)cc2nc2ccc(OC)cc12 | inactive | inactive
CCN(CC)CCC[C@H](C)Nc1ccnc2cc(Cl)ccc12 | inactive | inactive
N[C@@H](CO)C(=O)NNCc1ccc(O)c(O)c1O | inactive | inactive
N[C@H](CCC(=O)NCS(=O)(=O)O)C(=O)O | inactive | inactive
NC(=O)c1ncn([C@@H]2O[C@@H](CO)[C@@H](O)[C@H]2O)c1O | inactive | inactive
Cc1cccc(C)c1OC[C@H](C)N | inactive | inactive
O=[N+]([O-])c1ccc(CSc2ncnc3c2ncn3[C@@H]2O[C@@H](CO)[C@@H](O)[C@H]2O)cc1 | inactive | inactive
Oc1cc2c(cc1O)[C@H](c1ccccc1)CNCC2 | inactive | inactive
COC(=O)[C@H](N)Cc1ccc(Cl)cc1 | inactive | inactive
CCCN(CCC)C(=O)[C@@H](CCC(=O)O)NC(=O)c1ccccc1 | inactive | inactive
CC(=O)[C@@]1(O)Cc2c(O)c3c(c(O)c2[C@H](O[C@H]2C[C@H](N)[C@H](O)[C@H](C)O2)C1)C(=O)c1ccccc1C3=O | inactive | inactive
CCCCC[C@H](O)CCCC(=O)O | inactive | inactive
CCCCC/C=C\C[C@H](O)/C=C\c1cccc(C[C@H](O)CCCCO)n1 | inactive | inactive
C[C@H]1CN(S(=O)(=O)c2cccc3cnccc23)CCN1 | inactive | inactive
O=C(/C=C\c1ccc(O)cc1)c1ccc(O)cc1O | inactive | inactive
Nc1ncnc2c1ncn2[C@@H]1CCCO1 | inactive | inactive
CC[C@]1(C)CC(=O)NC1=O | inactive | inactive

SMILES | outcome [1] | outcome [2]
N[C@@H](CO)C(=O)O | inactive | inactive
COC(=O)c1c(-c2cc(OC)c(OC)c(OC)c2)c2ccnc(OCc3ncccn3)c2c(=O)n1Cc1ccnc(C)c1 | inactive | inactive
FC(F)(F)c1cc(CO[C@@H]2CCCN[C@H]2c2ccccc2)cc(C(F)(F)F)c1 | inactive | inactive
CCNC(=O)[C@@H]1O[C@@H](n2cnc3c(N)nc(NCCc4ccc(CCC(=O)O)cc4)nc32)[C@H](O)[C@@H]1O | inactive | inactive
CCCN(CCc1ccccc1)[C@H]1CCc2c(O)cccc2C1 | inactive | inactive
OC[C@@H]1O[C@@H](n2cnc3cncnc32)[C@@H](O)[C@H]1O | inactive | inactive
C[C@@H](C(=O)O)c1ccc(C[C@@H]2CCCC2=O)cc1 | inactive | inactive
CN[C@@H](CC(C)C)C(=O)N[C@@H]1C(=O)N[C@H](CC(N)=O)C(=O)N[C@H]2C(=O)N[C@H]3C(=O)N[C@H](C(=O)N[C@H](C(=O)O)c4cc(O)cc(O)c4-c4cc3ccc4O)[C@H](O)c3ccc(c(Cl)c3)Oc3cc2cc(c3O[C@@H]2O[C@@H](CO)[C@@H](O)[C@@H](O)[C@H]2O[C@H]2C[C@](C)(N)[C@H](O)[C@H](C)O2)Oc2ccc(cc2Cl)[C@@H]1O | inactive | inactive
COc1ccccc1N1CCN(C[C@@H](O)COc2cccc3ccccc23)CC1 | inactive | inactive
O=C(O)/C=C\[C@H](O)c1ccc(Cl)cc1 | inactive | inactive
CC[C@H](C)N(C)C(=O)c1cc2ccccc2c(-c2ccccc2Cl)n1 | inactive | inactive
CNCC[C@H](Oc1ccccc1C)c1ccccc1 | inactive | inactive
C=CCN1CCc2c(cc(O)c(O)c2Cl)[C@H](c2ccccc2)C1 | inactive | inactive
CC(N)=NCCC[C@H](N)C(=O)O | inactive | inactive
CC(=O)S[C@@H]1CC2=CC(=O)CC[C@@]2(C)[C@H]2CC[C@]3(C)[C@H](CC[C@@]34CCC(=O)O4)[C@H]12 | inactive | inactive
O=C(O)CCC(=O)N1CCC[C@H]1C(=O)O | inactive | inactive
CC(=O)O[C@@H]1C[C@]2(C)[C@H](C[C@@H](O)[C@H]3[C@@]4(C)CC[C@@H](O)[C@@H](C)[C@@H]4CC[C@@]32C)/C1=C(\CCC=C(C)C)C(=O)O | inactive | inactive
Cc1ccccc1[C@@H](OCCN(C)C)c1ccccc1 | inactive | inactive
C=C/C(C)=C/[C@]1(C)SC(=O)C(C)=C1O | inactive | inactive
NC(=O)c1cc[n+](CC2=C(C(=O)O)N3C(=O)[C@@H](NC(=O)[C@H](c4ccccc4)S(=O)(=O)[O-])[C@@H]3SC2)cc1 | inactive | inactive

SMILES | outcome [1] | outcome [2]
O=C(OCCN1CCCCC1)c1c[nH]c2ccccc12 | inactive | inactive
CN1[C@@H]2CC(OC(=O)[C@@H](CO)c3ccccc3)C[C@H]1[C@H]1O[C@H]12 (stereo partly drawn) | inactive | inactive
CN(C)CCCO[C@H]1[C@H]([C@H](O)CO)O[C@H]2OC(C)(C)O[C@@H]21 | inactive | inactive
CCCCC[C@H](CC(=O)NO)C(=O)N[C@@H](C(=O)N1CCC[C@H]1CO)C(C)C | inactive | inactive
Fc1ccc(C(c2ccc(F)cc2)N2CCN(C/C=C\c3ccccc3)CC2)cc1 | inactive | inactive
Oc1ccc([C@@H]2CNCc3sccc32)cc1O | inactive | inactive
[N-]=[N+]=Nc1ccc(C(=O)CSC[C@@H](NC(=O)CC[C@@H](N)C(=O)O)C(=O)NCC(=O)O)cc1 | inactive | inactive
C#C[C@H](N)CCC(=O)O | inactive | inactive
C[C@@H]1c2cccc(O)c2C(O)=C2C(=O)[C@@]3(O)C(O)=C(C(N)=O)C(=O)[C@@H](N(C)C)[C@@H]3[C@@H](O)[C@@H]21 | inactive | inactive
CC(C)CN(C)c1nc(N)c(C(=O)N=C(N)N)nc1Cl | inactive | inactive
CC(C)C[C@H](NC(=O)[C@@H](O)[C@@H](N)Cc1ccccc1)C(=O)O | inactive | inactive
S=C(S)O[C@@H]1C[C@@H]2C[C@H]1[C@@H]1CCC[C@H]21 | inactive | inactive
COc1ccc([C@H]2Sc3ccccc3N(CCN(C)C)C(=O)[C@H]2OC(C)=O)cc1 | inactive | inactive
C[C@@H](Cc1ccccc1)Nc1ncnc2c1ncn2[C@@H]1O[C@@H](CO)[C@H](O)[C@@H]1O | inactive | inactive
C[C@H](Oc1ccc(Oc2cnc3ccc(Cl)cc3n2)cc1)C(=O)O | inactive | inactive
Cc1ccccc1/C=C\C1=NCCN1 | inactive | inactive
CC[C@H](C)C(=O)O[C@H]1CCC=C2C=C[C@H](C)[C@H](CC[C@@H]3C[C@H](O)CC(=O)O3)[C@H]21 | inactive | inactive
CSc1ccc2c(c1)N(CC[C@H]1CCCCN1C)c1ccccc1S2 | inactive | inactive
CC(C)(C(=O)O)c1ccc([C@@H](O)CCCN2CCC(C(O)(c3ccccc3)c3ccccc3)CC2)cc1 | inactive | inactive
